High-throughput results as filed in PubChem.
EphB4 ephrin blk – EphB4-ephrin-B2 interaction antagonists, primary screen, biochemical, TNYL-RAW peptide probe, fluorescence polarization. 97,000 compounds, 0.15% hits. AID 720, 2007. Ephrin type-B receptor 4 (Homo sapiens), P54760. inhibition, % at 7 µM. EphB4 LBD / TNYL-RAW-Alexa532 peptide;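 active = inhibition above the screen-wide mean inhibition plus 3 SD, cut at about 15% in these data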;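 note: 0% = DMSO wells and 100% = excess unlabeled TNYL-RAW peptide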
Target sequence (P54760 whole entry, looked up, the tested form may be a part): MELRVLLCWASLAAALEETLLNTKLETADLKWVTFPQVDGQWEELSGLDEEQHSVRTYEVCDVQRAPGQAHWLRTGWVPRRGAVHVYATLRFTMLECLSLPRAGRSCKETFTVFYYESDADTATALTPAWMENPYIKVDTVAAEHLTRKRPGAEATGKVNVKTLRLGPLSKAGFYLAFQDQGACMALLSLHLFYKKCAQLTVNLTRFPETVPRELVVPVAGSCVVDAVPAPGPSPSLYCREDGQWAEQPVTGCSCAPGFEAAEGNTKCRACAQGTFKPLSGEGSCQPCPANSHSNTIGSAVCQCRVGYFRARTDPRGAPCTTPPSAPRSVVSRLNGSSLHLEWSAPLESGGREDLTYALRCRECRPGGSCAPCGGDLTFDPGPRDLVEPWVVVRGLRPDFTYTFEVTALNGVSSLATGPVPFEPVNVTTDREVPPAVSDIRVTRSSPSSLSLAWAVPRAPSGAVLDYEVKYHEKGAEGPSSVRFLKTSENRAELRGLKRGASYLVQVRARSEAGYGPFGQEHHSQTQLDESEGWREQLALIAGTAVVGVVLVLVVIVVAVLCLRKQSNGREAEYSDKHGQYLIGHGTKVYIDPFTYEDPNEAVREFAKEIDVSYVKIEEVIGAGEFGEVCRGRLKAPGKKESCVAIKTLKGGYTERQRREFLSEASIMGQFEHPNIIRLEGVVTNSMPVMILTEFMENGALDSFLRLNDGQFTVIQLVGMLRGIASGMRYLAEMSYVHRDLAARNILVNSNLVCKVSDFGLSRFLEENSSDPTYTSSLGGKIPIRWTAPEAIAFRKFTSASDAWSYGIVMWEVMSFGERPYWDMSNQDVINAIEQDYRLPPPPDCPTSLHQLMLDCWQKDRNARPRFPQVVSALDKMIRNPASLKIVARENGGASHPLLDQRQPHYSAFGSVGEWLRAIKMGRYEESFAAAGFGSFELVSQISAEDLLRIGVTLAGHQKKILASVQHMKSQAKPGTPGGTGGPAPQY
Calb biofilm kill – clotrimazole potentiators killing Candida biofilms, primary screen, with clotrimazole, Alamar Blue; C. albicans biofilm + clotrimazole; inhibition, % at 6 µM; 85,000 compounds, 0.14% hits;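 active = inhibition above 20%; inactive = inhibition below 20%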;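 note: preformed 24 hr biofilms exposed to compound for 48 hr; 0% = biofilm without compound and 100% = blank killed by clotrimazole plus chlorhexidine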
PostGolgi ctrl – growth inhibition of yeast control strain, primary screen, counter-screen for post-Golgi transport modulator project; 98,000 compounds, 5% hits; inhibition, % at 10 µM; efflux-deficient yeast background strain, growth absorbance A615, 16 h
PostGolgi yeast – phenotypic screen on post-Golgi transport, primary screen; inhibition, % at 10 µM; post-Golgi transport phenotypic cell assay; 98,000 compounds, 0.9% hits; AID 739, 2007;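 note: yeast cells grown in 1536-well plates; yeast grown about 18 h at 30C before absorbance read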
* hit, by the source's call; . = no result given. Only some compounds are listed: those with a hit (about 5.2% of all), similar ones and a draw of the others. Cut-off read from the data, not from the text of the source, unless noted: active = inhibition above about 30%; inactive = the rest.

SMILES | EphB4 ephrin blk | Calb biofilm kill | PostGolgi ctrl | PostGolgi yeast
N#CC1=C(N)NC(SCc2ccccc2)=C(C#N)C12CCCCC2 | 0 | 5 | 91* | 103*
Cc1cc(C)nc(N2CCCC(C(=O)Nc3nc4ccc(S(C)(=O)=O)cc4s3)C2)n1 (stereo not drawn) | 5 | 3 | 34* | -3
CCCCCn1c(SCCCC)nc2c1c(=O)[nH]c(=O)n2C | 3 | 7 | 33* | -8
COc1ccccc1NC(=O)CSc1nnc(-c2ccoc2C)n1CC1CCCO1 (stereo not drawn) | -4 | 6 | -3 | -3
Cc1ccccc1NC(=O)c1nc[nH]c1C(=O)NCc1ccccc1 | 6 | 8 | 53* | 6
O=C(CCN1C(=O)c2ccccc2C1=O)N1CCCCCC1 | 1 | 6 | 9 | 3
COc1ccc(OC)c(C(=O)N2CCC(C(=O)c3ccc(F)cc3)CC2)c1 | 1 | 7 | . | .
COc1ccc(/C=C/c2ccncc2)c2ccccc12 | -3 | -1 | 43* | -1
Oc1ccc(Cl)cc1CNc1ccc(Br)cn1 | 9 | 6 | 48* | 0
Cc1nc(-c2cccc(NS(C)(=O)=O)c2)cs1 | -2 | 0 | 10 | -3
COc1cc(NC(=O)Cn2nc(Cc3cccnc3)c3ccccc3c2=O)cc(OC)c1OC | 10 | 4 | 0 | -3
Cc1sc(NC(=O)c2ccco2)c(C(c2cccnc2)N2CCC(C)CC2)c1C (stereo not drawn) | 12 | 7 | 41* | 86*
CCOC(=O)C1=C(O)/C(=C\c2ccc(CNC(=O)C(=O)Nc3ccc(C)c(C)c3)o2)N=C1C | -2 | 69* | 11 | 1
Cc1cc(C(C)(C)C)ccc1OCCN1CCCC1 | 0 | 7 | 29 | 67*
CCOC(=O)c1sc2ccc(S(=O)(=O)N3CC(C)CC(C)C3)cc2c1N (stereo not drawn) | . | 4 | . | .
CCCn1c(NC(=O)c2cccc(S(=O)(=O)N3CCCC3)c2)nc2ccccc21 | . | 9 | 36* | -8
CCOC(=O)C1CCN(C(c2cc3c(C)ccc(C)c3[nH]c2=O)c2nnnn2C2CCCCC2)CC1 (stereo not drawn) | 1 | . | 30* | 5
Cc1ccc(C2=[N+]([O-])C(C)(C)CC2)cc1 | 3 | 0 | 33* | 2
C=CCc1ccc(OCC(O)CN2CCC(Cc3ccccc3)CC2)c(OC)c1 (stereo not drawn) | -2 | 0 | 63* | 98*
O=C(CSc1nnc(CNc2ccc(F)cc2)n1-c1ccccc1)N1CCOCC1 | -1 | 4 | . | .
COc1ccc2c(C)nc(Nc3nc(C)c(C)c(=O)[nH]3)nc2c1 | -1 | -8 | 66* | -7
Cc1cc(NC(=O)C2COc3ccccc3O2)no1 (stereo not drawn) | . | 13 | 2 | 9
CCOc1ccc(S(=O)(=O)NCCC(=O)OC(C)C(=O)N2CCc3ccccc32)cc1 (stereo not drawn) | -2 | 3 | 5 | 3
COc1ccc(CN(C#N)c2nc(SC)nc(N(C)C)n2)cc1 | -2 | 4 | 41* | -9
O=C1OCC(CO)(CO)N=C1NNc1ccc(Cl)c(Cl)c1 | -3 | . | 19 | 92*
SMILES | EphB4 ephrin blk | Calb biofilm kill | PostGolgi ctrl | PostGolgi yeast
O=S(=O)(c1ccc(Br)s1)N1CCN(c2ccccn2)CC1 | 3 | 9 | 51* | 2
CC(CC1C(C#N)=C(N)SC(N)=C1C#N)c1ccccc1 (stereo not drawn) | -6 | 5 | 3 | 1
Cc1ccc(OCc2nc(C#N)c(NCc3ccco3)o2)cc1 | 5 | 5 | 27 | 1
Cn1cc(C(c2ccccn2)c2cn(C)c3ccccc23)c2ccccc21 | 4 | -1 | 53* | 10
COc1ccc(/C=C2\C(=O)N(c3nc(-c4ccc(Br)cc4)cs3)N=C2c2ccccc2)cc1 | -2 | 7 | . | .
COc1ccc(C2C=C(c3ccc(C)cc3)Nc3ncnn32)cc1 (stereo not drawn) | -1 | -6 | 7 | 1
CCN1CCN(Cc2ccccc2NC(=O)Nc2ccc(C)cc2)CC1 | -2 | 4 | 35* | -3
O=C(Cc1ccc(Br)cc1)NC1CCCCC1 | -5 | -2 | 6 | 7
Cc1ccc2[nH]c(=O)c(CN(CCO)C(=O)N(C)C)cc2c1 | -3 | -1 | . | .
COC(=O)c1[nH]c2ccc(Br)cc2c1NC(=O)CN1CCCc2ccccc21 | -3 | 0 | 69* | 0
Cc1nnc(SCCn2c(N(C)Cc3ccccc3)nc3c2c(=O)n(C)c(=O)n3C)s1 | -5 | 4 | . | .
COc1ccc(-c2cc(-c3cc(OC)ccc3O)[nH]n2)cc1 | 0 | -1 | 28 | -2
CCN1CCN(Cc2nc3c(c(=O)n(C)c(=O)n3C)n2C(C)C(C)=O)CC1 (stereo not drawn) | -14 | 2 | -21 | 16
Cc1ccccc1NC(=O)C1CCCN1S(=O)(=O)c1cccc2cccnc12 (stereo not drawn) | -6 | 12 | 15 | -6
CCCOc1ccc(C2/C(=C(\O)c3c(C)[nH]c(C(=O)OC)c3C)C(=O)C(=O)N2CCN(C)C)cc1 (stereo not drawn) | -6 | 7 | 32* | 1
O=C(Cn1c(O)c(/C=C2\C=Nc3ccc(Br)cc32)sc1=O)N1CCCC1 | 6 | . | 37* | -2
O=C(CSc1nc2ccccc2[nH]1)NCCCn1ccnc1 | . | -1 | 3 | 6
COC(=O)CSc1nc(N)c(C#N)c(-c2ccco2)c1C#N | 2 | . | 32* | -5
CCCN1C(=O)/C(=C2\SC(N3CCCCC3)=NC2=O)c2ccccc21 | -2 | 2 | 39* | 3
Cn1c(=O)c2c(nc(SCC(=O)N3CCc4ccccc43)n2Cc2ccc(F)cc2)n(C)c1=O | 4 | 6 | . | .
COc1cc(/C=C/C(=O)c2ccc(Cl)s2)cc(OC)c1O | 3 | . | 45* | 20
O=C(N/N=C/c1cccc(Oc2ccccc2)c1)c1cccc(Br)c1 | 9 | . | 31* | 1
CCOc1ccc(Cl)cc1S(=O)(=O)n1cnc2cc(C)c(C)cc21 | 0 | 4 | 40* | -10
COc1ccc(-c2noc(C3CCCN(S(=O)(=O)c4cccc(Cl)c4C)C3)n2)cc1OC (stereo not drawn) | -6 | -3 | 50* | 22
CCC(C)N(C(=O)CSc1nc(-c2ccccc2)cs1)C1CCS(=O)(=O)C1 (stereo not drawn) | -4 | 6 | -2 | -4
SMILES | EphB4 ephrin blk | Calb biofilm kill | PostGolgi ctrl | PostGolgi yeast
CS(=O)(=O)c1nc(-c2ccc(Br)cc2)cc(-c2ccccc2)c1C#N | -5 | 2 | 74* | 10
CCOC(=O)c1ccc2c(c1)N(Cc1ccccc1C)C(=O)c1ccccc1S2=O (stereo not drawn) | -11 | 8 | 31* | 2
Cc1ccc(S(=O)(=O)Nc2ccnc3ccccc23)cc1 | -6 | 3 | 4 | -2
S=C(c1cn(CCOc2ccccc2)c2ccccc12)N1CCCC1 | 7 | . | 18 | -4
CCOC(=O)c1ccc(CNC(=O)c2cc3cccc(OC)c3oc2=O)o1 | . | 3 | . | .
CCCCC(=O)c1ccc(O)cc1O | 5 | 5 | . | .
COc1ccc(-c2cc(-c3ccccc3O)[nH]n2)cc1OC | -9 | 11 | 11 | 2
C=CCNCc1cccn1-c1ccccc1 | 0 | 6 | 34* | -1
Cc1nc(-c2ccc(O)c(O)c2)cs1 | -7 | 2 | 10 | -2
N#CCSc1nnc(COc2cccc3ccccc23)n1-c1ccccc1 | 1 | -6 | 31* | -8
